Assay results: PubChem BioAssay AID686954 (Sanford-Burnham Center for Chemical Genomics, 2013)
Out of some 30,000 compounds screened, about 240 (0.8%) were called active.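 How the source made its calls: active means at 10 µM dose, at least 30% inhibition, measured as corrected fluorescence normalized to stimulator and neutral control wells; inactive means the rest.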 What follows is part of a selection rich in actives, with near analogues and random picks from the rest.

Biological target: Protein artemis (Homo sapiens) (UniProt Q96SD1)
Sequence (Q96SD1 whole entry, looked up): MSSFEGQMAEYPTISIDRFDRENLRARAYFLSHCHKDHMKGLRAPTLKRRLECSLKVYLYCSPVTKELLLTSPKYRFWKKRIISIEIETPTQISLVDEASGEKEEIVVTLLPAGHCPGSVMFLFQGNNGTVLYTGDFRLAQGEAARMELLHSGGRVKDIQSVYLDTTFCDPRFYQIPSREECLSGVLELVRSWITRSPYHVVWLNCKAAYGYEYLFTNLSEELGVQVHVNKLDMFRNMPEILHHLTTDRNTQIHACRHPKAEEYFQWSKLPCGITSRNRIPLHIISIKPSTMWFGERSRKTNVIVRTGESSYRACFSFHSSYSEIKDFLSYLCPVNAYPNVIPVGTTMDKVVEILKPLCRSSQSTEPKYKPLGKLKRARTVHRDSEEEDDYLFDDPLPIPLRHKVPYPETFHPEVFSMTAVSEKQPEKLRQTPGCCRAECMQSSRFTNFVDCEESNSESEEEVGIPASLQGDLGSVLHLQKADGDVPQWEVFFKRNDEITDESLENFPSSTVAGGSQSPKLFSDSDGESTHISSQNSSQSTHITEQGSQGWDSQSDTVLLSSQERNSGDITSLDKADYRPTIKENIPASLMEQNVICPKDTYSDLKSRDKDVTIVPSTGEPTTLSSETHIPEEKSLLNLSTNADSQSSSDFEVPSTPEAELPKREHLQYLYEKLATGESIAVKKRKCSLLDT
Experiment: Artemis endonuclease inhibitors, primary screen, biochemical, fluorescence intensity, FAM/BHQ-1 hairpin substrate (AID 686954)
Conditions: recombinant Artemis, quenched FAM hairpin cleavage fluorescence; at 10 µM; hits give high values

inhibition, active:
Cc1ccc(N2CCN(C3=NC(=O)/C(=C\c4cccs4)S3)CC2)cc1 30.4%
COc1ccc(-c2nn(-c3ccccc3)cc2C(=O)Nc2nc(CC(C)=O)ns2)cc1 45.9%
O=C(N/N=C/c1ccc(O)c(O)c1)C1c2ccccc2Oc2ccccc21 30.2%

inhibition, inactive:
O=C(/C=C/Nc1ccccc1OC(F)(F)F)C(F)(F)F -11.1%
Cc1ccc(NC(=O)Nc2ccc3oc(C)nc3c2)cc1 4.51%
Cc1ccc(/C=N/NC(=O)c2sccc2OCc2ccc(F)cc2)cc1 22.2%
O=C(/C=C/c1ccccc1)c1ccoc1 -1.46%
Cc1ccc(-n2c(C)cc(/C=N/Nc3ccc([N+](=O)[O-])cn3)c2C)c(C)c1 14.4%
COCCn1c(C)cc(C(=O)CSc2ncnc3sc4c(c23)CCC4)c1C -1.83%
CCOC(=O)c1nc(N)sc1C(=O)OCC -6.13%
COC(=O)CSC1=C(C#N)C(c2ccccc2OC)C(C(=O)OC)C(=O)N1 (stereo unspecified) -3.1%
CCc1ccc(/C=N/NC(=O)c2ccc(OC3CCCC3)cc2)s1 14.9%
CCOC(=O)c1nc(Nc2ccc(C(=O)OC)cc2)c2ccccc2n1 -0.44%
O=C(O)C1CCN1C1CCCCC1 (stereo unspecified) 0.02%
CCOc1c(Cl)cc(/C=N/O)cc1OC -3.96%
O=C(O)C1CC=CCC1C(=O)Nc1ccccc1C(=O)N1CCN(c2ccccc2)CC1 (stereo unspecified) 11.9%
O=c1c2ccccc2c(-c2ccc(F)cc2)nn1-c1ccc(C(F)(F)F)cc1 5.92%
N#C/C(=C(/O)COc1cccc2ccccc12)c1nc2ccccc2[nH]1 -3.72%
O=C(CN(Cc1ccccc1)C(=O)c1ccc2c(c1)OCCO2)NCc1ccc2c(c1)OCO2 -2.04%
O=c1c2ccccc2nc2n1C(CSc1ccc(F)cc1)CN2 (stereo unspecified) -16.9%
Cn1c(CO)cnc1SCc1ccccc1 -0.47%
CCN(Cc1ccncc1)C(=O)c1cccc(S(=O)(=O)N2CCOCC2)c1 -1.99%
O=C(/C=N/O)Nc1ccccc1 16.8%
CCC1(C)Cc2c(sc3nc(SC)nc(N)c23)CO1 (stereo unspecified) -3.48%
COc1ccccc1NC(=O)CSc1nnc(C)n1CC1CCCO1 (stereo unspecified) 2.59%
CSC1=N/C(=C\C=C\c2cccs2)C(=O)S1 4.46%
Clc1cccc(-c2nc3nc4ccccc4nc3n2Cc2ccco2)c1 27%
CSc1nc(C)cc(SC(C(C)=O)C(=O)Nc2ccccc2)n1 (stereo unspecified) -3.91%
CCOc1cccc(C(=O)Nc2cnn(Cc3ccccc3)c2)c1 0.76%
COc1ccc(-c2c(C(C)=O)c(C)nc3sc4c(=O)n(-c5ccc(C)cc5)nnc4c23)cc1 11.3%
O=C(CSc1nnc(-c2ccco2)n1-c1ccccc1)NCCc1ccccc1 5.03%
O=C(N/N=C\c1ccc(-c2ccc(Cl)c(Cl)c2)o1)C(=O)N1CCCC1 10.4%
COc1ccccc1NS(=O)(=O)N(C)C 4.92%
N#CCCn1cnc2ccccc21 0.47%
COc1cc(C(=S)N2CCOCC2)cc(OC)c1OC(=O)c1cc([N+](=O)[O-])cc([N+](=O)[O-])c1 5.88%
Cc1ccccc1OC(=O)Cn1c(C(F)(F)F)nc2ccccc21 1.38%
Cc1cc2c(cc1C)N(C(=O)CN1C(=O)c3ccccc3C1=O)C(C)(C)c1ssc(=S)c1-2 2.13%
Cc1ccc(C2NC(=S)NC3=C2N2CCC3CC2)cc1 (stereo unspecified) -3.09%
CC(=O)Oc1ccc(C)cc1N1C(=O)c2ccc(C(=O)O)cc2C1=O 0.06%
Cc1nnc(SCC(=O)NCCOc2ccc(Cl)cc2)n1-c1ccccc1 -3.78%
C[C@H](NC(=O)NCCc1ccccc1)C(=O)O -9.76%
CC1(C)CCCC2=C1CC1C(=O)N(c3ccccc3)C(=O)C1C2 (stereo unspecified) -1.84%
CC1(C)Cc2ccccc2-c2nnc(-c3cccc(O)c3)n21 -6.85%
O=C(Oc1cccnc1)c1cc2ccccc2oc1=O 4.63%
CCNc1nc(N)nc(-c2cc(Cl)ccc2OC)n1 -15.5%
O=C(Cc1ccc(S(=O)(=O)N2CCCC2)s1)NC1CCCCCC1 0.64%
COc1ccc(-c2n[nH]c(C)c2-c2ccc(OC)c(OC)c2)c(O)c1 -3.87%
CC(=O)Cc1nsc(NC(=O)c2ccc(COc3ccc(C)cc3)o2)n1 -5.26%
CCC1(CC)NC(=O)N(CC(=O)OCC(=O)Nc2ccc(C(F)(F)F)cc2)C1=O 8.68%
CN1CCN(S(=O)(=O)c2ccc(N3CCN(S(=O)(=O)c4cccs4)CC3)nc2)CC1 -9.36%
O=C(c1ccccc1)C(Cn1cncn1)C(Sc1ccccc1)c1ccccc1 (stereo unspecified) 7.82%
O=C(/C=C/c1cc2c(cc1Br)OCO2)NCc1ccc(Cl)cc1 -4.49%
COC(=O)c1sccc1-n1cccc1C(=O)C(=O)N1CCCCC1 -4.39%
CSc1ccc(C#N)cc1NC(=O)c1cccc(Cl)c1 -11%
Cc1ccc(SCC(=O)Nc2ncc(C)s2)cc1 3.54%
O=C(Cn1cncn1)N/N=C/c1c2ccccc2cc2ccccc12 -6.23%
CCCCOC(=O)Nc1sc2nc(C)cc(C)c2c1-n1cccc1 6.76%
Cc1ccc(NC(=S)NC2CCCC2)cc1 1.01%
CC(=O)N/C(=C/c1ccc(Cl)cc1)C(=O)NCCc1c[nH]c2ccccc12 -1.86%
CN(C)CCNC(=O)Nc1cccc(Cl)c1Cl -0.2%
CCC(=O)NNc1cc(=O)c2c(=O)n(C)c(=O)n(C)c2[nH]1 0.17%
Cc1cccc(N2CCN(C(c3ccc(N(C)C)cc3)c3nnnn3C(C)(C)C)CC2)c1C (stereo unspecified) 4.46%
COc1ccc(C2C(C(C)=O)=C(O)C(=O)N2c2nccs2)cc1 (stereo unspecified) -6.55%
Cc1ccc(Cn2c(NC(=O)c3ccco3)nc3ccccc32)cc1 0.73%
Cc1ccc(/C=N\n2c(-c3ccccc3)n[nH]c2=S)s1 4.19%
COc1ccc(C(=O)Nc2ccccc2C(=O)N/N=C/c2ccc(O)c(OC)c2)cc1 3.38%
CC(C)OC(=O)c1cc(NC(=O)C2C3CCC(O3)C2C(=O)O)cc(C(=O)OC(C)C)c1 (stereo unspecified) -5.25%
O=C(N/N=C/c1ccsc1)c1cc(O)cc(O)c1 10.2%
O=C(NN1C(=O)C2C3C=CC(C4CC34)C2C1=O)c1ccc(Cl)cc1 (stereo unspecified) -4.12%
CC1CN(c2nc(-c3ccccc3)nnc2-c2ccccc2)CC(C)O1 (stereo unspecified) 3.23%
O=c1c2ccccc2nc2n1C(CSc1ccc(Cl)cc1)CN2 (stereo unspecified) 3.79%
CCN(CC)c1nc(-c2ccccc2)cc(C(F)(F)F)c1C#N -3.86%
CC(C)(CSc1nncn1/N=C/c1ccco1)NS(=O)(=O)c1ccc(Cl)cc1 -7.17%
Cn1c(=O)c2c(n(Cc3ccccc3)c1=O)NC(=O)C2CC(=O)N1CCc2ccccc2C1 (stereo unspecified) 6.23%
CC(C)(C)Cc1nnc(NC(=O)c2cc(-c3ccccc3)nc3ccccc23)s1 13.6%
Cc1oc2nc(SCC(=O)NCc3cccnc3)nc(N)c2c1C 2.99%
Nc1c(-c2ccc(F)cc2)cnn1C1CCS(=O)(=O)C1 (stereo unspecified) -12.3%
CCSc1nnc(NC(=O)Cc2ccccc2OC)s1 2.36%
COc1ccc(/C=C2/S/C(=N/N=C3\CC4CCC3(C)C4(C)C)NC2=O)cc1 (stereo unspecified) 7.63%
COc1ccc(-n2nnnc2SCc2nc(N)nc(N3CCOCC3)n2)cc1 -0.42%
CC(=O)c1sc(NC(=O)c2cccc3ccccc23)nc1C 5.24%
CCn1c(COc2ccccc2)nnc1SCC(=O)Nc1ccc2c(c1)OCCO2 -7.11%
C=CCn1c(SCC(=O)c2c(N)n(C)c(=O)n(C)c2=O)nc2sc(CC)cc2c1=O 9.01%
Cc1cc(C)c2c(-n3cccc3)c(NC(=O)OCc3ccccc3)sc2n1 0.14%
COC(=O)C1=C(Nc2ccc(OC)cc2)C=C(C)C(C(=O)OC)C1c1ccc(C)cc1 (stereo unspecified) -2.07%
O=S(=O)(c1cccc2nonc12)N1CCN(c2cccc(Cl)c2)CC1 -9.46%
COc1ccc(C(=O)N2CC3(C)CC2CC(C)(C)C3)cc1OC (stereo unspecified) -3.98%
Cc1ccc(C(=O)OC2=CC(=O)CC(C)(C)C2)cc1 -0.31%
O=C(COc1cc(Cl)c(Cl)cc1Cl)NC(=O)NC1CCCC1 5.4%
C=CCNc1cnn(-c2ccc(C)cc2)c(=O)c1Cl 3.95%
COc1ccc(Cc2nnnn2CC(=O)O)cc1 3.92%
CCOc1ccc(-c2c(C)n([O-])c3c([n+]2=O)CCCC3)cc1 -6.29%
CC(C)NC(=O)CSc1ccccc1C(=O)NCc1ccc2c(c1)OCO2 -4.49%
CCN1CCN(C(=O)/C=C\C(=O)O)CC1 0.01%
O=C(NC1CCC(O)CC1)c1ccc(S(=O)(=O)NCc2ccco2)cc1 (stereo unspecified) -0.49%
O=c1c2ccccc2nc2n1C(CSCc1ccccc1)CS2 (stereo unspecified) 2.82%
